Source: the supplement of paper PMC9135407
Where a name gives a salt, the structure may show the parent alone.

Test system: primary human hepatic stellate cells (donor 1)
Assay: COL1A1 mRNA fold change vs DMSO (normalised to PSMB2); higher = more COL1A1 expression, active = hit call of the paper
Conditions: 48 h
Experimental: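 Secondary qRT-PCR screen in primary human HSCs (donor 1), 384-well plates, with compounds dispensed in quadruplicate and incubated for 48 h. Cells-to-CT lysates were used for multiplexed TaqMan qPCR of ACTA2 or COL1A1 with PSMB2 as reference. Fold changes versus DMSO come from a linear model (Ct_gene ~ Ct_PSMB2 + plate + chemical). A hit is defined as COL1A1 and ACTA2 FC <0.5 (FDR <0.05) with PSMB2 between 0.2 and 2.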

Structure (SMILES) | COL1A1 mRNA fold change
CN1CCN2c3ccccc3Cc3ccccc3C2C1 (stereo not given) [Mianserin hcl] (25.2333 µM) | 0.529 (inactive)
CCCSc1ccc2[nH]c(NC(=O)OC)nc2c1 [Albendazole] (33.3333 µM) | 0.881 (inactive)
O=C(c1ccc(/C=C/c2n[nH]c3ccccc23)cc1)N1CCNCC1 (33.3333 µM) | 0.0707 (inactive)
Cn1cc(C2=C(c3ccc(Cl)cc3Cl)C(=O)NC2=O)c2ccccc21 (33.3333 µM) | 2.59 (inactive)
C[C@@H]1CN(CCCn2c3ccccc3c3ccccc32)C[C@H](C)N1 [Rimcazole dihydrochloride] (33.3333 µM) | 0.14 (inactive)
CC(C)c1ccc(C(=O)c2cccs2)c(SCCCCCCCCN(C)C)n1 (33.3333 µM) | 0.429 (inactive)
Cc1[nH]c(/C=C2\C(=O)Nc3ccc(S(=O)(=O)N(C)c4cccc(Cl)c4)cc32)c(C)c1C(=O)N1CCN(C)CC1 (33.3333 µM) | 0.254 (active)
COC(=O)N[C@H](C(=O)N1CCC[C@H]1c1ncc(-c2ccc(-c3ccc(-c4cnc([C@@H]5CCCN5C(=O)[C@@H](NC(=O)OC)C(C)C)[nH]4)cc3)cc2)[nH]1)C(C)C (33.3333 µM) | 0.0176 (inactive)
COc1ccc(NS(=O)(=O)c2sc3ccc(Cl)cc3c2C)cc1N1CCNCC1 (33.3333 µM) | 0.0858 (active)
C[C@]12CC[C@H](O)CC1=CC[C@@H]1[C@@H]2CC[C@]2(C)C(n3cnc4ccccc43)=CC[C@@H]12 [Galeterone] (33.3333 µM) | 0.0557 (inactive)
CN(C)CCCCC(=O)Nc1ccc(NC(=S)NC(=O)c2ccc(C(C)(C)C)cc2)cc1 [Tenovin-6] (33.3333 µM) | 0.00938 (inactive)
CNCCCC12CCC(c3ccccc31)c1ccccc12 [Maprotiline hydrochloride] (33.3333 µM) | 0.0732 (active)
O=C(Nc1cc(C(F)(F)F)cc(C(F)(F)F)c1)c1cc(Cl)ccc1O (33.3333 µM) | 0.203 (active)
CCN(CC)CC#CCOC(=O)C(O)(c1ccccc1)C1CCCCC1 (stereo not given) [Oxybutynin chloride] (16.9333 µM) | 0.755 (inactive)
COc1ccccc1OCCNCC(O)COc1cccc2[nH]c3ccccc3c12 (stereo not given) [Carvedilol] (33.3333 µM) | 0.294 (inactive)
CC[C@]1(O)C[C@@H]2CN(CCc3c([nH]c4ccccc34)[C@@](C(=O)OC)(c3cc4c(cc3OC)N(C)[C@H]3[C@@](O)(C(=O)OC)[C@H](OC(C)=O)[C@]5(CC)C=CCN6CC[C@]43[C@@H]65)C2)C1 [Vinblastine sulfate] (33.3333 µM) | 0.513 (inactive)
COc1cc2ncn(-c3cc(OCc4ccccc4C(F)(F)F)c(C(N)=O)s3)c2cc1OC (33.3333 µM) | 1.1 (inactive)
O=C(Nc1ncc(SCCN2CCCC2)s1)[C@]1(c2ccc(S(=O)(=O)C3CC3)cc2)C[C@H]1C1CCCCC1 (11.1 µM) | 0.0203 (active)
CN1CCC(CNc2ccc3ncc(-c4cccc(OC(F)(F)F)c4)n3n2)CC1 (6.66667 µM) | 0.552 (inactive)
CCN(CC)CCOc1ccc(Cc2ccccc2)cc1 [DPPE fumarate] (33.3333 µM) | 0.51 (inactive)

Structure (SMILES) | COL1A1 mRNA fold change
Cc1cccc(Nc2nc(-c3ccncc3)cs2)c1 (11.1 µM) | 0.552 (inactive)
CNCCC(Oc1ccc(C(F)(F)F)cc1)c1ccccc1 (stereo not given) [Fluoxetine hydrochloride] (33.3333 µM) | 0.114 (active)
O=C1Nc2ccccc2/C1=C1/Nc2ccccc2C1=O [Indirubin] (63.5333 µM) | 0.897 (inactive)
CN1CCC(NC(=O)c2cc(-c3c(O)cc(O)cc3Oc3ccc([N+](=O)[O-])cc3)on2)CC1 (33.3333 µM) | 1.15 (inactive)
CN1CCN(C2=Cc3ccccc3Oc3ccc(Cl)cc32)CC1 (33.3333 µM) | 0.416 (active)
CCC/C=C\C=C/C(=O)N[C@@H](CC(N)=O)C(=O)NC(CC(N)=O)C(=O)N[C@@H](C(=O)N[C@H](CCCN)C(=O)N[C@@H](C(=O)N[C@@H](C(=O)N[C@@H](C(=O)N[C@H](C(=O)N[C@@H](Cc1ccccc1)C(=O)N[C@H](CCCN)C(=O)NC(C(=O)N[C@H](C(=O)NC(C(=O)NCC(=O)N[C@@H](CC(C)C)C(=O)N[C@H](C)C(=O)NC(C(=O)O)C1CCC(O)C(Cl)C1)C1CCC(O)CC1)[C@H](C)O)C1CCC(O)CC1)[C@H](C)O)C1CCC(O)CC1)C1CCC(O)CC1)[C@H](C)O)C1CCC(O)CC1 (stereo not given in full) (33.3333 µM) | 1.59 (inactive)
c1ccc2c(NCCCCCCCNc3c4c(nc5ccccc35)CCCC4)c3c(nc2c1)CCCC3 [bis(7)-Tacrine] (3.33333 µM) | 0.0304 (active)
C#CC1(O)CC[C@H]2[C@@H]3CCC4=CC(=O)CC[C@@H]4[C@H]3CC[C@@]21CC (stereo not given in full) [Norgestrel] (21.3333 µM) | 1.14 (inactive)
Cc1ccc2c(c1)c1c3n2CCNC3CCC1 (stereo not given) [Pirlindole mesylate] (20.6667 µM) | 0.473 (inactive)
Clc1ccc(C2(c3ccc(-c4cn[nH]c4)cc3)CCNCC2)cc1 (33.3333 µM) | 0.285 (active)
CN1CCN(Cc2ccc(-c3cnc4[nH]cc(-c5ccc6[nH]ccc6c5)c4c3)cc2)CC1 (6.66667 µM) | 0.0518 (active)
CC(C)NCCCn1c(Sc2cc3c(cc2I)OCO3)nc2c(N)ncnc21 (33.3333 µM) | 0.844 (inactive)
CCN(CC)CCCCNc1ncc2cc(-c3c(Cl)cccc3Cl)c(NC(=O)NC(C)(C)C)nc2n1 (33.3333 µM) | 0.425 (active)
CCOC(=O)C1=C(COCCN)NC(C)=C(C(=O)OC)C1c1ccccc1Cl (stereo not given) (33.3333 µM) | 0.437 (active)
CC[C@@H]1C(=O)N(C)c2cnc(Nc3ccc(C(=O)NC4CCN(C)CC4)cc3OC)nc2N1C1CCCC1 (33.3333 µM) | 0.0466 (inactive)
Cc1cc(Nc2cc(N3CCN(C)CC3)nc(/C=C/c3ccccc3)n2)n[nH]1 (11.1 µM) | 0.343 (inactive)
C[C@@H](Oc1cc(-c2cnn(C3CCNCC3)c2)cnc1N)c1c(Cl)ccc(F)c1Cl (11.1 µM) | 0.235 (active)
N=C(N)SCCc1ccc(OCc2ccc([N+](=O)[O-])cc2)cc1 [KB-R7943 mesylate] (33.3333 µM) | 0.168 (active)
NC1(c2ccc(-c3nc4ccn5c(=O)[nH]nc5c4cc3-c3ccccc3)cc2)CCC1 (11.1 µM) | 0.184 (inactive)
O=S(=O)(NCCNC/C=C/c1ccc(Br)cc1)c1cccc2cnccc12 [H-89, Dihydrochloride] (11.1 µM) | 0.594 (inactive)
